Reference: the supplement of paper PMC10849652
Of roughly 8,800 targets only a part is listed; those with a hit were picked by preference. About 0.5% of all pairs of compound and target were hits. Values without a mark were called inactive.

What follows are targets tested with CC(C)(C)Cn1c(N)nc2ccc(-c3[nH]c(C(C)(C)C)nc3-c3ccc(F)cc3)nc21 [ralimetinib] (assay: log2 fold change, soluble protein after heating vs DMSO (PISA); higher = thermal stabilisation; K562 lysate, 10 uM; active = over 0.2 and 3.5 SD of the protein, either way, in both replicates (recomputed)).
How it was run: (§1)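 Values give the log-two fold change in thermal stability against solvent controls, from duplicates. Crude K562 extract at 1 mg/mL protein, made by dounce homogenisation in PBS pH 7.4 with 1 mM MgCl2, was treated with 10 μM compound for 30 min. After 3 min heating across 48°C-58°C, aliquots were pooled, adjusted to 0.5% NP-40 at 4°C and centrifuged at 21,000xg for 90 min. The supernatant was measured by TMTpro 16plex LC-MS/MS with channel sums equalised.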

Chain of UniProt Q8TBZ3 (Q8TBZ3 whole entry, looked up): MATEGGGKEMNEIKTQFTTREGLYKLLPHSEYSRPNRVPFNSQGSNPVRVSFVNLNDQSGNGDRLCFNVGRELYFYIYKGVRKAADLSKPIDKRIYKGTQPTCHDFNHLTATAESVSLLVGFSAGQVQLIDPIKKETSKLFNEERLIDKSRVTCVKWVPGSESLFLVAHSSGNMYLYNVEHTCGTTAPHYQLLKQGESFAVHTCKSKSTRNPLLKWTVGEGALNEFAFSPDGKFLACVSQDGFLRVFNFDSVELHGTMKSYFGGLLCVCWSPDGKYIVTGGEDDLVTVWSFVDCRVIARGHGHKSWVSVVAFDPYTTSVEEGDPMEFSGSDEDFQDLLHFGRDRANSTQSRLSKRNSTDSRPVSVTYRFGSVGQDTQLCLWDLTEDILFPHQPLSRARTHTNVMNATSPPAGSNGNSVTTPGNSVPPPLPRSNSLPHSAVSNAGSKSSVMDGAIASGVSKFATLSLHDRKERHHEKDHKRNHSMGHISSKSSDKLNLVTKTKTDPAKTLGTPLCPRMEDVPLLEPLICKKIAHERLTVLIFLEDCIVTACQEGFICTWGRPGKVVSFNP
Chain of UniProt Q86U90 (Q86U90 whole entry, looked up): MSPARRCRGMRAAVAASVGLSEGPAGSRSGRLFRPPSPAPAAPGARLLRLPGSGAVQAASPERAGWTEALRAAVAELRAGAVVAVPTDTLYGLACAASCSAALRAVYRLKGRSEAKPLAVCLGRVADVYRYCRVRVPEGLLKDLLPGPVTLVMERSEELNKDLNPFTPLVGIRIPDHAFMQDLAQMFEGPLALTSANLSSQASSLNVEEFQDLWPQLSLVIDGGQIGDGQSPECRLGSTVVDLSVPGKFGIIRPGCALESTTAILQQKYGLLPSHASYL
Chain of UniProt Q86Y07 (Q86Y07 whole entry, looked up): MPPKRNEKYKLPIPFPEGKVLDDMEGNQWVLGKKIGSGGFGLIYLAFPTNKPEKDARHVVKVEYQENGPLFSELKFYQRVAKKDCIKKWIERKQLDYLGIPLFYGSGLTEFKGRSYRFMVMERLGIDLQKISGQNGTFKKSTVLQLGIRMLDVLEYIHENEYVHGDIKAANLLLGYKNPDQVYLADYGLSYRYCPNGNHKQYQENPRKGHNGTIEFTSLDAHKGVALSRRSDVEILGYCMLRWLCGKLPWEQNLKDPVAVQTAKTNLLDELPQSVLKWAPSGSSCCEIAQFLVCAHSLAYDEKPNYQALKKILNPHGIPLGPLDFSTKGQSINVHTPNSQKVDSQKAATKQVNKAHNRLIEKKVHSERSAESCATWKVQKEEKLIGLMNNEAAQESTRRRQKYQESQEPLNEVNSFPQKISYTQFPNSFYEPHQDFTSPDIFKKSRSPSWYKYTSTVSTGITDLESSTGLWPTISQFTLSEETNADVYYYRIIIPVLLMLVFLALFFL
Chain of UniProt P22695 (P22695 whole entry, looked up): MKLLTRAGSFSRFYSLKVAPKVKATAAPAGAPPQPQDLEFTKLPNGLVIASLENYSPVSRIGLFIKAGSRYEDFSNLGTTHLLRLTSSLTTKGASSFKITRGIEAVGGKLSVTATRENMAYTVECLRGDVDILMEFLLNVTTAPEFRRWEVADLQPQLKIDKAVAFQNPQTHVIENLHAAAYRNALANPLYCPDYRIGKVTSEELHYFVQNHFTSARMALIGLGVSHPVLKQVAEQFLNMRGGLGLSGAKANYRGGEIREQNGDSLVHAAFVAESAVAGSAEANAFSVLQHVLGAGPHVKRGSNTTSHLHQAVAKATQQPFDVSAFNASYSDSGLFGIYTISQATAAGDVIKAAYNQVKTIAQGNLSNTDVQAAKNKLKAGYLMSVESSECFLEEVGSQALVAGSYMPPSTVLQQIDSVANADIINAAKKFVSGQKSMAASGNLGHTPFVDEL
Chain of UniProt Q8IX07 (Q8IX07 whole entry, looked up): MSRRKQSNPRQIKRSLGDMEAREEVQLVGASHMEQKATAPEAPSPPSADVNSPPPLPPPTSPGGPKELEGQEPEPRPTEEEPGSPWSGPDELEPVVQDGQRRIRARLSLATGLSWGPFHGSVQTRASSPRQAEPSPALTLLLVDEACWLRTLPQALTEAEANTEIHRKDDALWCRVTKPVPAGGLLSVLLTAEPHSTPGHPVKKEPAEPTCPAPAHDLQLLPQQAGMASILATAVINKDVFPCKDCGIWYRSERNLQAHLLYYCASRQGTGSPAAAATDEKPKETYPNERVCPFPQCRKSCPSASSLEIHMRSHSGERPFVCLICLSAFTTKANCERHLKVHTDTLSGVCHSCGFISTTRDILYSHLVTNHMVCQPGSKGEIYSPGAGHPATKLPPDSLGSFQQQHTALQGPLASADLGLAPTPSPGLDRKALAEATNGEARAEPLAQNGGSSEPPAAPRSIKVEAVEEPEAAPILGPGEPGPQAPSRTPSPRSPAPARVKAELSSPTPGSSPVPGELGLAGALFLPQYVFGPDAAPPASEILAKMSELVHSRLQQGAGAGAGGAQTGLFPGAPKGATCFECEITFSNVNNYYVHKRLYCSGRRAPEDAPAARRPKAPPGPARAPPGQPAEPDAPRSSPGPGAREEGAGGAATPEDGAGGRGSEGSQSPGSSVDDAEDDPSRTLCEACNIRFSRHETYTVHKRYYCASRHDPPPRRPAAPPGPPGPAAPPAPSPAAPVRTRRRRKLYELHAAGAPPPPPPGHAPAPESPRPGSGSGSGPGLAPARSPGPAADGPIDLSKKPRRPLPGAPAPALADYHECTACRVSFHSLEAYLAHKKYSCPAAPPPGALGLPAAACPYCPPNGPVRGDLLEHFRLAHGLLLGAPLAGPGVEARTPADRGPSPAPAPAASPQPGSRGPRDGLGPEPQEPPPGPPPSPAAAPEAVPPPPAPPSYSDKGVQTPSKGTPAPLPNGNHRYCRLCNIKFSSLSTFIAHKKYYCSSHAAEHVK
Chain of UniProt P40818 (P40818 whole entry, looked up): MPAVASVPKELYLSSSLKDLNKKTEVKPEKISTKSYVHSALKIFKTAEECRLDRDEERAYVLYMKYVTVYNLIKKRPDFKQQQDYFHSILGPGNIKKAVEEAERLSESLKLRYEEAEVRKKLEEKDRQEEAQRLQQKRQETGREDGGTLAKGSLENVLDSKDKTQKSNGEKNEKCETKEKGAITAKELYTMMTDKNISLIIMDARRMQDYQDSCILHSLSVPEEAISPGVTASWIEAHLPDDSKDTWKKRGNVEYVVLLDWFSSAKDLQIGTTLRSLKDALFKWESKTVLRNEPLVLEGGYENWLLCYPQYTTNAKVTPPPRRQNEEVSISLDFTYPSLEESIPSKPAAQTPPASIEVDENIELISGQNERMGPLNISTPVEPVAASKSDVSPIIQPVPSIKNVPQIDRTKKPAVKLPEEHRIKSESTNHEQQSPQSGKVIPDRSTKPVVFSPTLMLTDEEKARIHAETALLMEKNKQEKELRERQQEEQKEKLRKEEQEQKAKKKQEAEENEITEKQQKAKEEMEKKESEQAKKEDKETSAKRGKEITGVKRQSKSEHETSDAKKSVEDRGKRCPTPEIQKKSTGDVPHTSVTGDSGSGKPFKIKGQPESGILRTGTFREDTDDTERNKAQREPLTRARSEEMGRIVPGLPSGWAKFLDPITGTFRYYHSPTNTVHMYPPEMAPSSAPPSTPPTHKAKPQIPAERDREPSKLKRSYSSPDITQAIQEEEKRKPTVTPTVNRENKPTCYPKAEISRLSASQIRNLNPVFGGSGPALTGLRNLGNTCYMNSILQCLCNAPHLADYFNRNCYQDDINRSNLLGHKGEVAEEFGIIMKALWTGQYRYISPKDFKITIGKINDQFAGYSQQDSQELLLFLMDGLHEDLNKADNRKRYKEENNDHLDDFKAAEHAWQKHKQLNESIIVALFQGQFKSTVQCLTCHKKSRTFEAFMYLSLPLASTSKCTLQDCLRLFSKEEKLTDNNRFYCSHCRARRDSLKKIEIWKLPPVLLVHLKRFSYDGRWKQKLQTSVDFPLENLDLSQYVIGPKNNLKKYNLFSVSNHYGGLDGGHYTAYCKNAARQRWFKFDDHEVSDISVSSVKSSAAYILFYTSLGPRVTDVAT
Chain of UniProt A4D1P6 (A4D1P6 whole entry, looked up): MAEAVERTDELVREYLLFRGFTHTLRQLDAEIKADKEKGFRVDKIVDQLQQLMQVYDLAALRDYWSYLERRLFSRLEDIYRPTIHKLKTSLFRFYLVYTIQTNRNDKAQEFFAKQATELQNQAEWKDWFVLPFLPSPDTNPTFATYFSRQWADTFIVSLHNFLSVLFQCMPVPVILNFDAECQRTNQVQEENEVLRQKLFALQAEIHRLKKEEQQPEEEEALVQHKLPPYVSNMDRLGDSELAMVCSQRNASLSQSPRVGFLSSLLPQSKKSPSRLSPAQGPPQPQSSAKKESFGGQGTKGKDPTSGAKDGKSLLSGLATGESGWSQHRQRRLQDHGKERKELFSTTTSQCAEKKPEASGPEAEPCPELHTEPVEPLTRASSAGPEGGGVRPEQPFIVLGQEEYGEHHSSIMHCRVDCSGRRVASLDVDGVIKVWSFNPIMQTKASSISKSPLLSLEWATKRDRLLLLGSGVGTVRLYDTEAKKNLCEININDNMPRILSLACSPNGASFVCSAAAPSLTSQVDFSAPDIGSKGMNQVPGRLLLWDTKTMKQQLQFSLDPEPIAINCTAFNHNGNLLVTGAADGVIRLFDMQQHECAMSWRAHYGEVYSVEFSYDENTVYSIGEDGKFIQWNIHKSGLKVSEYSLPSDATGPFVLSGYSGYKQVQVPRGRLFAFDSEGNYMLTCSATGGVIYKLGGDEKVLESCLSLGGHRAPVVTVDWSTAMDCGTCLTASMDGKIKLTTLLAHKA
Chain of UniProt O00258 (O00258 whole entry, looked up): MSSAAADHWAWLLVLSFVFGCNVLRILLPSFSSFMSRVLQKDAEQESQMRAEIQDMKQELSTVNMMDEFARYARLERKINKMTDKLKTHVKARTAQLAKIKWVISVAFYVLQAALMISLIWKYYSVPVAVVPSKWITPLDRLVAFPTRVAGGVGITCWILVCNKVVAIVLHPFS

Target | log2 fold change
USP8 (UniProt P40818) | 0
ZFPM1 (UniProt Q8IX07) | 0.013
VRK2 (UniProt Q86Y07) | 0.155
WDR91 (UniProt A4D1P6) | 0.026
WDR20 isoform 7 (UniProt Q8TBZ3) | 0.088
YRDC (UniProt Q86U90) | 0.025
UQCRC2 (UniProt P22695) | 0.005

These targets were tested with CC(C)(O)CC(=O)NCCn1ccc2ncnc(Nc3ccc(Oc4cccc(C(F)(F)F)c4)c(Cl)c3)c21 in the same assay as above.
How it was run: as §1

Target | log2 fold change
USP9X (UniProt Q93008) | -0.024
ZMYM1 (UniProt Q5SVZ6) | 0.016
ZNF598 isoform 3 (UniProt Q86UK7) | -0.017
VAV1 (UniProt P15498) | -0.042
WDR7 (UniProt Q9Y4E6) | -0.075
VPS11 (UniProt Q9H270) | -0.025
ZNF318 (UniProt Q5VUA4) | -0.06
VAC14 (UniProt Q08AM6) | -0.055
VPS41 (UniProt P49754) | 0.016
ZNHIT6 (UniProt Q9NWK9) | 0.005
ZZEF1 (UniProt O43149) | -0.057
VPS16 (UniProt Q9H269) | -0.038
ZHX1 (UniProt Q9UKY1) | 0.034
ZC3H13 (UniProt Q5T200) | -0.072
VRK1 (UniProt Q99986) | 0.005
VPS54 (UniProt Q9P1Q0) | -0.267

Target | log2 fold change
WDR45 isoform 2 (UniProt Q9Y484) | 0.111
XAB2 (UniProt Q9HCS7) | -0.051
YTHDF3 (UniProt Q7Z739) | -0.033
XPO6 (UniProt Q96QU8) | -0.006
WRB (UniProt O00258) | -0.255
XPOT (UniProt O43592) | -0.038
VPS18 (UniProt Q9P253) | -0.065
WDR3 (UniProt Q9UNX4) | 0.025
USP8 (UniProt P40818) | -0.014
ZFPM1 (UniProt Q8IX07) | -0.067
VRK2 (UniProt Q86Y07) | -0.041
WDR91 (UniProt A4D1P6) | -0.002
WDR20 isoform 7 (UniProt Q8TBZ3) | -0.023
YRDC (UniProt Q86U90) | -0.012
UQCRC2 (UniProt P22695) | -0.04
